In PubChem BioAssay (NCATS) one finds outcome and Potency data, which are given here for 31 molecules.

Inconclusive results are not listed. A call without a number means that no potency is given here. Active and inactive are the calls of the source. The call rests on the fitted dose curve; in most records, active means well fitted inhibition curve with a large enough effect; inconclusive means small, poorly fitted or top-dose-only effect; inactive means no such curve, though single readings can be large or run the other way.

The test in a line: P-glycoprotein substrates identified in KB-3-1 adenocarcinoma cell line, qHTS therapeutic library screen (AID 1346986). Further: nearly all actives have a fitted effect of over 60% in size. The following applies: KB-3-1 parental cells viability, CellTiter-Glo, 72 h; series mostly up to 44.5 µM. The gist of the method:
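Resistance attributable to P-gp was assessed by comparing AC50 in KB-8-5-11 with parental KB-3-1 and by tariquidar reversal. Cells were exposed 72 h and viability read by CellTiter-Glo.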
Take `CC(=O)O[C@@H]1[C@H](O[C@@H]2O[C@H](CO)[C@@H](O)[C@H](O)[C@H]2O)[C@@H](O[C@@H]2O[C@@H](C)[C@H](O)[C@@H](O[C@@H]3O[C@H](CO)[C@@H](O)[C@H](O)[C@H]3O)[C@H]2O)[C@H](OC(=O)C23CCC4(C)C(=CCC5C6(C)CC(O)C(O[C@@H]7O[C@H](C(=O)O)[C@@H](O)[C@H](O)[C@H]7O)C(C)(C(=O)O)C6CCC54C)C2CC(C)(C)CC3O)O[C@@H]1C` (stereo partly specified): the outcome was “inactive [at 9.29 µM]”. Regarding `C[C@@H]1C[C@H](O[C@@H]2O[C@H](CO[C@@H]3OC[C@](O)(CO)[C@H]3O)[C@@H](O)[C@H](O)[C@H]2O)CC(C)(C)[C@H]1/C=C/[C@@H](C)O`, the Potency result is “inactive”.

For `NC1CCC(N[C@@H]2C[C@H]2c2ccccc2)CC1` (stereo partly specified), the Potency result was “inactive”. As to `CN1C(=O)c2ccccc2-n2c(nc3ccccc3c2=O)/C1=C/c1ccccc1`, the Potency result was “inactive”. Regarding `Nc1ncnc2c1ncn2[C@H]1CCCO1`, the Potency result is “inactive”.

In the case of `CC(C)c1nc(N(C)S(C)(=O)=O)nc(-c2ccc(F)cc2)c1/C=C/[C@@H](O)C[C@@H](O)CC(=O)O`, the Potency result is “inactive”. On the same count and under the same terms, the result for `CCC(NC(=O)CC(NC(=O)C(CO)NC(=O)C(CC)NC(=O)c1ccc[nH]1)c1ccccc1)C(=O)O` (stereo unspecified) reads “inactive”; that for `CC(C)CC(=O)n1cc(C(N)=O)c(=O)cc1C(O)c1ccccc1` (stereo unspecified), “inactive”.

Regarding `CC1=C2C=C(CO)C(CO)CCC2(C)CCC1=O` (stereo unspecified), the Potency result was “inactive”. For the molecule `CO/N=C(/C(=O)N[C@@H]1C(=O)N2C(C(=O)O)=C(CSC(=O)c3ccco3)CS[C@H]12)c1csc(N)n1`, the Potency result is “inactive”. Still for that read-out and setting: the result for `CC(C)CC(=O)O[C@@H]1OC=C(CO[C@@H]2O[C@H](CO[C@@H]3O[C@H](CO)[C@@H](O)[C@H](O)[C@H]3O)[C@@H](O)[C@H](O)[C@H]2O)[C@H]2C[C@H](O)[C@@H](CO)[C@@H]12` reads “inactive”; that for `O=C(O)CCc1cccc(O[C@@H]2O[C@H](CO)[C@@H](O)[C@H](O)[C@H]2O)c1O`, “inactive”; that for `CC(=O)NC(C(=O)OC1CCC(C)(C)C2CC=C3C(=O)OCC3(O)C12C)C(C)C` (stereo unspecified), “inactive”. On the same count and under the same terms, with `COc1ccc2c(c1)O[C@H](O[C@@H]1O[C@H](CO)[C@@H](O)[C@H](O)[C@H]1O)C(=O)N2` the entry was “inactive”; with `CC(=O)O[C@H]1C[C@@H]2[C@]3(CC[C@]4(C)[C@@H](C5(C)CCC(C(C)(C)O)O5)[C@@H](O)C[C@@]24C)C[C@@]32CC[C@H](O[C@@H]3OC[C@@H](O)[C@H](O)[C@H]3O)C(C)(C)[C@H]12` (stereo partly specified), “inactive”; with `COC1C2=C(COC2=O)C2(C)CCCC(C)(CO)C2C1OC(=O)c1ccccc1` (stereo unspecified), “inactive”. Same read-out and setting: the result for `CC(=O)NCCCCn1c2c(c3ccccc31)C(=O)NCC2` reads “inactive”; that for `CC(C)C1=CCC(C)(O)C(OC2OC(CO)C(O)C(O)C2O)C1` (stereo unspecified), “inactive”; that for `CC(C)=CCC[C@](C)(O[C@@H]1O[C@H](CO[C@@H]2OC[C@@H](O)[C@H](O)[C@H]2O)[C@@H](O)[C@H](O)[C@H]1O)[C@H]1CC[C@]2(C)[C@@H]1[C@H](O)C[C@@H]1[C@@]3(C)CC[C@H](O[C@@H]4O[C@H](CO)[C@@H](O)[C@H](O)[C@H]4O[C@@H]4O[C@H](CO)[C@@H](O)[C@H](O)[C@H]4O)C(C)(C)[C@@H]3CC[C@]12C`, “inactive”. Turning to `CC1CC(=O)C2=C(O1)OC1(C)CCC3C(C)(C)C=CC(=O)C3(C)C1C2` (stereo unspecified), the Potency result is “inactive”.

For `CC1(C)CC[C@]2(C(=O)O)CC[C@]3(C)C(=CCC4[C@@]5(C)CC[C@H](O[C@@H]6O[C@H](C(=O)O)[C@@H](O)[C@H](O)[C@H]6O)C(C)(CO)C5CC[C@]43C)C2C1` (stereo partly specified), the Potency result was “inactive”.

Turning to `CC(C)(O)/C=C1/C(=O)C(C)(C)C(=O)C(C)(C)C1(O)O[C@@H]1O[C@H](COC(=O)c2cc(O)c(O)c(O)c2)[C@@H](O)[C@H](O)[C@H]1O` (stereo partly specified), the Potency entry is “inactive”. Consider `O=C(O)c1cc(O[C@@H]2O[C@H](CO[C@@H]3OC[C@@H](O)[C@H](O)[C@H]3O)[C@@H](O)[C@H](O)[C@H]2O)c2ccccc2c1O`, for which the Potency entry is “inactive”.

`O=C(O)c1ccc(CCCc2ccc(OCCc3ccc(F)cc3)cc2)o1`: the Potency result was “inactive”.

On to `CC(=O)[C@@H]1CC[C@]2(C(=O)O)CC[C@]3(C)C(CCC4[C@@]5(C)CC[C@H](O)C(C)(C)C5CC[C@]43C)C12` (stereo partly specified), for which the Potency result was “inactive”. `COC(=O)C1(Cc2ccc(O)cc2)OC(=O)C(OC)=C1c1ccc(O)cc1` (stereo unspecified): the Potency entry is “inactive”. As to `O=C(/C=C/c1c(C(=O)O)[nH]c2cc(Cl)cc(Cl)c12)Nc1ccccc1`, the Potency result is “inactive”.

With `C[C@H]1C[C@H]2[C@@H]3CCC4=CC(=O)C=C[C@]4(C)[C@@]3(F)[C@@H](O)C[C@]2(C)[C@@]1(O)C(=O)COP(=O)(O)O`, the Potency result is “inactive”. On the same count and under the same terms, with `CC(C)(O)C1CC=C(C(=O)OCC2OC(Oc3c(O)cc(C(=O)O)cc3O)C(O)C(O)C2O)CC1` (stereo unspecified) the entry was “inactive”. Same read-out and setting: with `COc1cc(COC2OC(CO)C(O)C(O)C2O)cc(OC)c1O` (stereo unspecified) the entry was “inactive”. As for `CNC(=O)O[C@H]1COc2ccc(N3CCN(C4COC4)CC3)cc2[C@@H]1NC(=O)c1ccc(F)cc1`, the Potency result was “inactive”.
